Laboratory results: PubChem BioAssay (NCI)
This is part of a sample that, as a whole, favours compounds with a hit. Of some 79,000 tested, about 15% had one in any assay. Values without a mark were called inactive. Rule as the data show it: active = growth inhibition above about 70%; inactive = the rest.

Assay: NCI Yeast Anticancer Drug Screen. Data for the rad50 strain (AID 155);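 also: 0% = growth of vehicle-only cultures of the same strain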
Details: S. cerevisiae rad50 strain growth inhibition; at 50.0 µM; hits give high values
In short: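 A DNA repair-deficient yeast mutant serves as the test organism; compound-induced growth inhibition is calculated against vehicle-treated cells.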

| Compound | growth inhibition |
| --- | --- |
| CC(O)CN1c2ccccc2Sc2ccc(Cl)cc21 (configuration not stated) | 19.2% |
| COc1cc(CNc2nc3ccccc3n2Cc2ccccc2)cc(CN2CCOCC2)c1O | -4.4% |
| N#Cc1c2c([nH]c(=O)c1C#N)CCCC2 | 15.5% |
| O=C(/C=C\c1ccc([N+](=O)[O-])cc1)c1ccccc1 | -1.6% |
| O=C(O)CC1C(=O)OC2C3COC(=O)c4cc(O)c(O)c(O)c4-c4c(cc(O)c(O)c4O)C(=O)OC2C(OC(=O)c2cc(O)c(O)c4c2C1C(O)C(=O)O4)C(OC(=O)c1cc(O)c(O)c(O)c1)O3 (configuration not stated) | 24.4% |
| CN(C)c1ccc(-c2c(C#N)c(N)[nH]c(=S)c2C#N)cc1 | 9.9% |
| COC(=O)C1=C(C)N(NC(N)=O)C2(N)N(NC(N)=O)C(C)=C(C(=O)OC)C12C#N (configuration not stated) | -23.5% |
| O=C(CCC(O)c1ccccc1)c1ccccc1 (configuration not stated) | -13.6% |
| NCCCNCCCCNC(=O)C(O)NC(=O)CC(O)CCCCN=C(N)N (configuration not stated) | -1.45% |
| CC(C)CCCC(C)[C@H]1CC[C@H]2[C@@H]3CC[C@H]4C[C@@H](CCC=C(c5cc(Cl)c(O)c(C(=O)OC(C)C)c5)c5cc(Cl)c(O)c(C(=O)OC(C)C)c5)CC[C@]4(C)[C@H]3CC[C@]12C (some centres not stated) | 17.7% |
| CC1NC(C)SC(C)S1 (configuration not stated) | -9.15% |
| NC(CCCC(N)C(=O)c1ccccc1)C(=O)c1ccccc1 (configuration not stated) | -13.7% |
| O=c1[nH]c2ccccc2c(=O)n1CCCN1CCN(c2cccc(Cl)c2)CC1 | 22% |
| Cc1c(C)c(C)c(CNNC(=S)Nc2ccc(S(=O)(=O)N3CCCCC3)cc2)c(C)c1C | -4.5% |
| O=C1OC(/C=C/c2ccccc2)=NC/1=C\C=C\c1ccccc1 | 24.1% |
| CCCOC(=O)CCCC1=NC2=CC=CC3=NC(C)=NC(=N1)N23 | -10.3% |
| CCCCOS(=O)OCCCC | 22.7% |
| NC(=O)C1=CNCCC1 | -1.15% |
| Cc1[nH]n(C(=O)c2ccc(Cl)cc2)c(=O)c1/C=C1\C(O)=CC(=O)c2ccccc21 | 31.6% |
| Cc1cc(C)c(S(=O)(=O)c2cccs2)c(C)c1 | -7% |
| CCCCOC(OCCCC)C(OCCCC)OCCCC | 18.9% |
| O=C(OCc1ccccc1C1CSCSC1)c1cc(C(=O)OCc2ccccc2C2CSCSC2)c(C(=O)OCc2ccccc2C2CSCSC2)cc1C(=O)OCc1ccccc1C1CSCSC1 | 5.3% |

Assay: NCI Yeast Anticancer Drug Screen. Data for the mec2-1 strain (AID 157)
Details: S. cerevisiae mec2-1 strain, at 50.0 µM, hits give high values
In short: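 Yeast mec2-1 mutant treated with compound. Readout: growth inhibition vs vehicle controls.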

| Compound | growth inhibition |
| --- | --- |
| O=C(O)/C=C/C(=O)Nc1ccc(Cl)cc1C(=O)c1ccccc1 | 9.1% |
| c1ccc(CNCCN(Cc2ccccc2)Cc2ccccc2)cc1 | -1.8% |
| COc1ccc(OC)c(C(C)=O)c1 | -66% |
| CCO/C(C)=C(/C(C)=O)C(=O)NC1CCCCC1 | 15.5% |
| Fc1ccc(-c2cc(-c3ccc(F)cc3)cc(-c3ccc(F)cc3)c2)cc1 | 11.5% |
| CCN(C(=O)c1ccc([N+](=O)[O-])cc1)C(c1ccccc1)P(=O)(c1ccccc1)c1ccccc1 (configuration not stated) | -4.5% |
| O=[N+]([O-])c1ccc(C2ON2C2CCCCC2)cc1 (configuration not stated) | -2.55% |
| NCc1ccccc1F | -23.9% |
| NC(CCC(=O)NC(CSCNC(=O)Nc1ccc(Cl)cc1)C(=O)NCC(=O)O)C(=O)O (configuration not stated) | 4.4% |
| O=C(O)CCNCCCCNCCC(=O)O | -11.8% |
| COc1ccc(/C=N\S(=O)(=O)c2ccc(OC)cc2)cc1 | 13.7% |
| O=C(N/N=C\c1cccnc1)Nc1ccc(N=Nc2ccccc2)cc1 | 12.5% |
| N=c1oc2ccc([N+](=O)[O-])cc2cc1C(=O)NCc1ccccc1 | -0.9% |
| CCOC(OCC)C(O)c1ccccc1 (configuration not stated) | -17% |
| COC(=O)CC1(CC(=O)O)SCCS1 | 4.3% |
| CCOC(=O)/C(CC)=N\O | -4.85% |
| Cc1cc2nc(NN)[nH]c2cc1C | 7.15% |
| CSc1nc(NC2OCC(O)C(O)C2O)cc(=O)n1C (configuration not stated) | -0.45% |
| CC(O)CN1c2ccccc2Sc2ccc(Cl)cc21 (configuration not stated) | 10.9% |
| COc1cc(CNc2nc3ccccc3n2Cc2ccccc2)cc(CN2CCOCC2)c1O | 15.7% |

| Compound | growth inhibition |
| --- | --- |
| N#Cc1c2c([nH]c(=O)c1C#N)CCCC2 | 10.5% |
| O=C(/C=C\c1ccc([N+](=O)[O-])cc1)c1ccccc1 | -6.1% |
| O=C(O)CC1C(=O)OC2C3COC(=O)c4cc(O)c(O)c(O)c4-c4c(cc(O)c(O)c4O)C(=O)OC2C(OC(=O)c2cc(O)c(O)c4c2C1C(O)C(=O)O4)C(OC(=O)c1cc(O)c(O)c(O)c1)O3 (configuration not stated) | 2.8% |
| CN(C)c1ccc(-c2c(C#N)c(N)[nH]c(=S)c2C#N)cc1 | -2.35% |
| COC(=O)C1=C(C)N(NC(N)=O)C2(N)N(NC(N)=O)C(C)=C(C(=O)OC)C12C#N (configuration not stated) | -11.6% |
| O=C(CCC(O)c1ccccc1)c1ccccc1 (configuration not stated) | -12.3% |
| NCCCNCCCCNC(=O)C(O)NC(=O)CC(O)CCCCN=C(N)N (configuration not stated) | -0.6% |
| CC(C)CCCC(C)[C@H]1CC[C@H]2[C@@H]3CC[C@H]4C[C@@H](CCC=C(c5cc(Cl)c(O)c(C(=O)OC(C)C)c5)c5cc(Cl)c(O)c(C(=O)OC(C)C)c5)CC[C@]4(C)[C@H]3CC[C@]12C (some centres not stated) | 9.05% |
| CC1NC(C)SC(C)S1 (configuration not stated) | -23.6% |
| NC(CCCC(N)C(=O)c1ccccc1)C(=O)c1ccccc1 (configuration not stated) | 2.35% |
| O=c1[nH]c2ccccc2c(=O)n1CCCN1CCN(c2cccc(Cl)c2)CC1 | 12.4% |
| Cc1c(C)c(C)c(CNNC(=S)Nc2ccc(S(=O)(=O)N3CCCCC3)cc2)c(C)c1C | -17.9% |
| O=C1OC(/C=C/c2ccccc2)=NC/1=C\C=C\c1ccccc1 | 14.8% |
| CCCOC(=O)CCCC1=NC2=CC=CC3=NC(C)=NC(=N1)N23 | -3.4% |
| CCCCOS(=O)OCCCC | 29.5% |
| NC(=O)C1=CNCCC1 | -6.05% |
| Cc1[nH]n(C(=O)c2ccc(Cl)cc2)c(=O)c1/C=C1\C(O)=CC(=O)c2ccccc21 | -6.85% |
| Cc1cc(C)c(S(=O)(=O)c2cccs2)c(C)c1 | -10.2% |
| CCCCOC(OCCCC)C(OCCCC)OCCCC | 8.2% |
| O=C(OCc1ccccc1C1CSCSC1)c1cc(C(=O)OCc2ccccc2C2CSCSC2)c(C(=O)OCc2ccccc2C2CSCSC2)cc1C(=O)OCc1ccccc1C1CSCSC1 | -17.7% |
